Assays:
Test in all cases: PBM binding z-score (relative to random genomic background probes); higher = stronger binding; sequences stand for … in GC…GCGATTGACAGCGTAGAATGAAGG
[1] = tested on: FXR:RXRa (NR concentration 270 nM, RXRa partner concentration 90 nM)
Procedure, shortened: (§1)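 Each nuclear receptor dimer, without ligand, was incubated for 1 h on custom Agilent 4×180K protein-binding microarrays. Binding was detected with antibodies against each partner (one per run), and scanned fluorescence was regression-normalized. The binding z-scores are referenced to random human genomic background probes.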

[2] = tested on: LXRa:RXRa (NR concentration 270 nM, RXRa partner concentration 90 nM)
Procedure, shortened: as §1

[3] = tested on: LXRa homodimer (NR concentration 270 nM)
Procedure, shortened: as §1

[4] = tested on: LXRb:RXRa (NR concentration 270 nM, RXRa partner concentration 90 nM)
Procedure, shortened: as §1

[5] = tested on: LXRb homodimer (NR concentration 270 nM)
Procedure, shortened: as §1

[6] = tested on: PPARa:RXRa (NR concentration 270 nM, RXRa partner concentration 90 nM)
Procedure, shortened: as §1

[7] = tested on: PPARg:RXRa (NR concentration 180 nM, RXRa partner concentration 90 nM)
Procedure, shortened: as §1

[8] = tested on: PPARg:RXRa 270nM:90nM, anti-RXR (NR concentration 270 nM, RXRa partner concentration 90 nM)
Procedure, shortened: as §1

[9] = tested on: PPARg:RXRa 30nM:10nM, anti-RXR (NR concentration 30 nM, RXRa partner concentration 10 nM)
Procedure, shortened: as §1

[10] = tested on: PPARg:RXRa 90nM:30nM, anti-RXR (NR concentration 90 nM, RXRa partner concentration 30 nM)
Procedure, shortened: as §1

[11] = tested on: PPARg:RXRa DBDmut IVT, anti-RXR (DBD mutation: RXRa K156A/R161A, NR concentration 270 nM, RXRa partner concentration 90 nM)
Procedure, shortened: as §1

[12] = tested on: PPARg:RXRa IVT, anti-PPARg (NR concentration 270 nM, RXRa partner concentration 90 nM)
Procedure, shortened: as §1

[13] = tested on: PPARg DBDmut:RXRa IVT, anti-PPARg (DBD mutation: PPARg1 K132A/R137A, NR concentration 270 nM, RXRa partner concentration 90 nM)
Procedure, shortened: as §1

[14] = tested on: PPARg DBDmut IVT, anti-PPARg (DBD mutation: PPARg1 K132A/R137A, NR concentration 270 nM)
Procedure, shortened: as §1

[15] = tested on: PPARg homodimer (NR concentration 180 nM)
Procedure, shortened: as §1

[16] = tested on: PXR:RXRa (NR concentration 270 nM, RXRa partner concentration 90 nM)
Procedure, shortened: as §1

[17] = tested on: PXR homodimer (NR concentration 270 nM)
Procedure, shortened: as §1

[18] = tested on: RARa:RXR (NR concentration 270 nM, RXRa partner concentration 90 nM)
Procedure, shortened: as §1

[19] = tested on: RARa homodimer (NR concentration 270 nM)
Procedure, shortened: as §1

[20] = tested on: RARb:RXRa (NR concentration 270 nM, RXRa partner concentration 90 nM)
Procedure, shortened: as §1

Row | Sequence | PBM binding z-score [1] | PBM binding z-score [2] | PBM binding z-score [3] | PBM binding z-score [4] | PBM binding z-score [5] | PBM binding z-score [6] | PBM binding z-score [7] | PBM binding z-score [8] | PBM binding z-score [9] | PBM binding z-score [10] | PBM binding z-score [11] | PBM binding z-score [12] | PBM binding z-score [13] | PBM binding z-score [14] | PBM binding z-score [15] | PBM binding z-score [16] | PBM binding z-score [17] | PBM binding z-score [18] | PBM binding z-score [19] | PBM binding z-score [20]
1 | ATCTCTAGGTAACAAGTTCGGTGAAAGAGAGGAC | 0.656 | 0.804 | 0.56 | 0.383 | 0.814 | 0.973 | 1.13 | 1.67 | 0.766 | 1.35 | 3.31 | 2.96 | 1.06 | 0.893 | 1.01 | 0.677 | 0.713 | 0.675 | 0.59 | 0.969
2 | ATCTCTAGGTAACAACTTCAGTGAAAGAGAGGAC | 0.55 | 0.485 | 0.102 | 0.396 | 0.978 | 0.493 | 0.782 | 0.618 | 0.652 | 0.573 | 3.07 | 2.74 | 1.64 | 1.45 | 0.774 | 0.286 | 0.641 | 0.537 | 0.713 | 0.586
3 | TCTAGTTGGTGAAAGGTCACACACTCGAAATGCG | 5.7 | 5.73 | 3.63 | 5.31 | 1.6 | 6.32 | 10.8 | 9.75 | 9.91 | 11.4 | 2.69 | 5.86 | 2.76 | 2.05 | 7.7 | 5.97 | 2.06 | 7.3 | 4.58 | 4.79
4 | CAAACTAGGTCAAGAAGTCAAAGTCCGCTTCCCG | 3.65 | 2.9 | 0.599 | 1.94 | 0.337 | 4.89 | 7.74 | 6.67 | 4.66 | 6.22 | 7.86 | 8.35 | 2.53 | 3.42 | 2.98 | 1.49 | 0.206 | 2.77 | 0.734 | 4.05
5 | TGTCGAAGTTCAAAGGTAACGTAAGTATCCACAC | 4.25 | 4.02 | 1.18 | 3.18 | 0.108 | 4.72 | 4.47 | 5.23 | 2.95 | 4.34 | -0.721 | 2.09 | 0.265 | 0.298 | 1.53 | 4.12 | 1.65 | 4.17 | 0.485 | 3.61
6 | ATCTCTGGGTAAAGTTCAGTGAAAGATCGATAGA | 1.19 | 1.87 | 1.6 | 1.39 | 1.23 | 2.87 | 4.06 | 5.26 | 3.21 | 4.78 | 1.98 | 2.87 | 0.904 | 1.34 | 1.32 | 2.12 | 1.91 | 1.55 | 1.47 | 2.73

Reference: the supplement of paper PMC6555819
